These results are taken from PubChem BioAssay (NCATS).

Records with an inconclusive call do not appear. Entries that show only a call come without a potency. The source made the active and inactive calls. Calls come from the whole dose curve; as a rule, active = well fitted inhibition curve with a large enough effect; inconclusive = small, poorly fitted or top-dose-only effect; inactive = flat fitted curve, though single readings scatter.

Chain of Calcium and integrin-binding protein 1 (Homo sapiens) (Q99828 whole entry, looked up): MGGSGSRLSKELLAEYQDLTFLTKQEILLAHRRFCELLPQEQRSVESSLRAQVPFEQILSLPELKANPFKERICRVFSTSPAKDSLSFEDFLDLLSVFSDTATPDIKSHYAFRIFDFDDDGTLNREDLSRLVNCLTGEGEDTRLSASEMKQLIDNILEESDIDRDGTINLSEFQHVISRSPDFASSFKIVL

For the test, the target named is Calcium and integrin-binding protein 1 (Homo sapiens) (UniProt Q99828). Nature of the test: Primary qHTS for Identification of Calcium Integrin Binding Protein 1 (CIB1) Competitor (AID 1508620).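 Note: GST tagged CIB1 binding a fluorescein labelled alphaIIb integrin peptide tracer; top concentration of the series differs between compounds.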 The note with it: CIB1-GST / FITC-alphaIIb peptide fluorescence polarization; series mostly up to 114 µM. In a few lines:
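Fluorescence polarization competition: CIB1-GST (1 uM final) preincubated with compound 15 min at room temperature, then FITC-labeled alphaIIb peptide (100 nM final) added for another 15 min. Polarization read at Ex 480/Em 540.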
With `Cc1cccc(-c2ccc3ncnc(NCc4cc(C)cs4)c3c2)c1`, the Potency entry is “inactive”. For `CCOC(=O)C1CCN(C(=O)C(C)(C)NC(=O)Nc2ccc3c(c2)CCC3)CC1` the value was “inactive”.

For `CC(=O)N1CCN(c2nc(-c3ccc(Br)cc3)cs2)CC1`, the Potency entry was “inactive”. For `O=C(Nc1ccc(Cl)c(Cl)c1)Nc1nc(-c2ccncc2)cs1` the value was “inactive”; for `CCN(CC)c1ccc(NC(=O)CN(C)Cc2c(O)ccc3ccccc23)cc1`, “inactive”; for `Cn1nnnc1Sc1ncnc2scc(-c3cccc(N)c3)c12`, “inactive”. On to `O=C(O)c1ccc(-n2cccc2/C=C2\SC(=O)N(Cc3ccccc3Cl)C2=O)cc1`, for which the Potency entry was “inactive”. `C=CCNc1oc(-c2cccc(Br)c2)nc1C#N`: the Potency entry is “inactive”. Turning to `Cc1ccc(NS(=O)(=O)c2ccc(Cl)cc2)cc1C`, the Potency entry is “inactive”.

With `O=[N+]([O-])c1ccccc1NCc1ccc(O)c2ncccc12`, the Potency entry was “inactive”. Regarding `O=C(Nc1ccc2ccccc2c1)Nc1nnc(-c2ccccc2F)s1`, the Potency entry is “inactive”. The result for `COc1cccc(C2=Nn3c(nnc3-c3cc(OC)ccc3OC)SC2)c1` reads “inactive”.

For the compound `C[n+]1cc(C(O)(c2ccccc2)c2ccccc2)n2ccccc21`, the Potency result was “inactive”. In the case of `O=S(=O)(c1ccc2c(c1)OCCO2)N1CCN(S(=O)(=O)c2ccc(Cl)cc2F)CC1`, the Potency entry was “inactive”. The result for `O=S(=O)(Nc1nccs1)c1ccc(NCc2cc(F)ccc2O)cc1` reads “inactive”; that for `O=C(OCC#CCSc1nnc(-c2ccc3ccccc3c2)o1)c1ccsc1`, “inactive”; that for `CCC(Nc1ncnc2ccc(-c3c(C)noc3C)cc12)c1ccccc1` (stereo not given), “inactive”. On to `COc1ccc(-c2ccc3ncnc(N(C)Cc4csc(C)n4)c3c2)cc1OC`, for which the Potency result was “inactive”. For `O=C(NNC(=O)c1cc2ccccc2[nH]1)OCc1ccccc1` the value was “inactive”; for `COc1ccc(C2Nc3ccccc3C(=O)N2Cc2ccccc2)cc1Oc1ccc(NC(C)=O)cc1` (stereo not given), “inactive”; for `CCc1nn2c(=O)cc(-c3ccncc3)nc2s1`, “inactive”. As to `CCOc1ccc(CCNC(=O)c2cc3ccccc3o2)cc1OCC`, the Potency entry is “inactive”. In the case of `Fc1cccc(CNc2ncnc3ccc(-c4ccoc4)cc23)c1`, the Potency entry is “inactive”.

Take `Cc1ccc(NS(=O)(=O)c2ccc3c(c2)N(C)C(=O)CO3)cc1C`: the Potency entry is “inactive”. Take `Cc1c(C(=O)OCC(C)(C)C)[nH]c2c1C(=O)CC(c1ccco1)C2` (stereo not given): the Potency result was “inactive”. For the compound `Cc1cc(N[S+](=O)([O-])c2ccc(NC(=O)Cc3nc4ccc(Cl)cc4[nH]3)cc2)no1`, the Potency result was “inactive”. Turning to `Cc1cnc(-c2ccccc2C(C)C)nc1NCc1cccnc1`, the Potency entry is “inactive”. Consider `COc1cccc(CNc2ccc(S(=O)(=O)Nc3nc(C)cs3)cc2)c1O`, for which the Potency entry is “inactive”. Regarding `COc1ccc(-c2csc3ncnc(Sc4nnnn4C)c23)cc1`, the Potency result was “inactive”.

Regarding `CC(C)(C)OC(=O)NCc1nnc(C(C(=O)OCc2ccccc2)c2ccccc2)s1` (stereo not given), the Potency entry was “inactive”. The result for `COc1cc(F)c(S(=O)(=O)N2CCN(S(=O)(=O)c3cccs3)CC2)c(F)c1` reads “inactive”; that for `Cn1nnnc1Sc1ncnc2scc(-c3ccccc3F)c12`, “inactive”; that for `COc1ccccc1NC(=O)c1ccc2ccccc2c1`, “inactive”. On to `CC(=O)N1CCN(c2ccc(NCc3ccc(-c4cccc(Cl)c4)o3)cc2)CC1`, for which the Potency result was “inactive”. With `CN1CCc2sc(NC(=O)Cc3ccccc3)c(C(=O)Nc3ccc(Cl)cc3)c2C1`, the Potency result is “inactive”. With `Cc1cc(NS(=O)(=O)c2ccc(NC(=O)Cc3ccc(Cl)c(C(F)(F)F)c3)cc2)no1`, the Potency result is “inactive”. The result for `Cc1ccc(OCCn2c(CCNC(=O)/C=C/c3ccccc3Cl)nc3ccccc32)cc1` reads “inactive”; that for `CC(=O)N1CCN(c2ccc(NCc3ccc(C)cc3)cc2)CC1`, “inactive”. Regarding `Cc1cc2c(s1)c1cnn(Cc3cccc(F)c3)c(=O)c1n2C`, the Potency entry was “inactive”. In the case of `O=S1(=O)N=C(Oc2ccccc2F)c2ccccc21`, the Potency entry is “inactive”.
